# FLuc modulator: qHTS profiling assay for firefly luciferase inhibitor/activator using purifed enzyme and Km concentrations of substrates (counterscreen for miR-21 project); AID 588342, 2011; purified FLuc, Km substrates, luminescence inhibition; Potency, µM (top dose mostly 57.5 µM), without a hit: top-dose activity change, negative = inhibition, usual class: inhibitors; hit rate 6.9% among 360,000;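 note: plate controls were vehicle for no effect and reference inhibitor for full effect; nearly all actives have a fitted effect of over 55% in size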
# Target sequence (P08659 whole entry, looked up): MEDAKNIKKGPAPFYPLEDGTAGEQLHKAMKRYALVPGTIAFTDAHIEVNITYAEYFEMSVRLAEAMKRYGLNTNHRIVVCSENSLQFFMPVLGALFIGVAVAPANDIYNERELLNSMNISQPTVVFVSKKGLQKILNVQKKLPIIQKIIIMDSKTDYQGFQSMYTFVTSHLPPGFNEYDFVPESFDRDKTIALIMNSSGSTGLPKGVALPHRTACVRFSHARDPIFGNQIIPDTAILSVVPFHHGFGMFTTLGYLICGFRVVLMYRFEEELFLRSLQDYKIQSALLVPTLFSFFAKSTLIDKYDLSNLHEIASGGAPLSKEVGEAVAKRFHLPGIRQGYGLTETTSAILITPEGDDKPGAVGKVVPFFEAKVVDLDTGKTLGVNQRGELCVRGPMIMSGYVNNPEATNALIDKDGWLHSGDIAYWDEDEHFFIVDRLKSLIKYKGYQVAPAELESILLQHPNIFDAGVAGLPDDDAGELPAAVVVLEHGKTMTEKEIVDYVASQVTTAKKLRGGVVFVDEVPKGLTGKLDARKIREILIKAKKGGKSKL
#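 Biochemical qHTS of compounds, final roughly 60 µM downward over six points, against 10 nM purified firefly luciferase using Km concentrations of substrates (10 uM D-luciferin, 10 uM ATP) in Tris acetate pH 7.5 buffer; luminescence output.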
# ELG1 genotoxic: qHTS screen for small molecules that induce genotoxicity in human embryonic kidney (HEK293T) cells expressing luciferase-tagged ELG1; HEK293T ELG1-luciferase reporter, luminescence, 16 h; Potency, µM (series often up to 46 µM), for inactives: at the highest dose activity change, positive = activation, usual class: activators; hit rate 1.3% among 330,000; AID 504466, 2011; note: % of control where 0% means no effect; nearly all actives have a fitted effect of over 60% in size
#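 Quantitative HTS format in 1536-well plates. HEK293T ELG1-luciferase reporter cells receive test compound and are incubated 16 hr at 37 °C, 5% CO2; ONE-Glo added, 30 min room temperature, then luminescence read.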
# SMN2 splice enh: qHTS Assay for Enhancers of SMN2 Splice Variant Expression; HEK293 SMN2-luciferase splicing reporter, luminescence, 30-36 h; Potency, µM (titrated, usually from 46.1 µM), without a hit: top-dose activity change, positive = activation, actives largely listed as activators; hit rate 2.8% among 210,000; note: % of control where 0% means no effect; nearly all actives have a fitted effect of over 55% in size
#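 qHTS luciferase splicing reporter: luminescence rises when SMN2 exon 7 is included in transfected HEK293 cells. Compound exposure lasted 30-36 h at 37C, with 4.5 mM final sodium butyrate as control, followed by a ONE-Glo read.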
# NPC1 prom act: qHTS Assay for NPC1 Promoter Activators | Huh7 NPC1 promoter luciferase reporter, 24 h | hit rate 2.4% among 320,000 | Potency, µM (highest dose often 9.22 µM), inactives show at the highest dose activation, actives largely listed as activators; note: % of control where 0% means no effect; nearly all actives have a fitted effect of over 60% in size
#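 In 1536-well qHTS, Huh7 cells harboring an NPC1 promoter–luciferase construct received compound for 24 h; activation was quantified by luminescence following luciferase reagent addition.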
# Rab9 promoter act: qHTS Assay for Rab9 Promoter Activators | Potency, µM (top dose mostly 9.22 µM), for inactives: at the top dose activation, negative = inhibition, most hits filed as activators | Huh7 Rab9 promoter-luciferase reporter, luminescence, 24 h | hit rate 2.8% among 320,000 | AID 485297, 2010; note: % of control where 0% means no effect; nearly all actives have a fitted effect of over 60% in size
#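 Cells were plated at 1500 per well in reduced-serum medium with 10% FBS and left 2 h. Compound in DMSO was then added for 24 h at 37 °C. Reporter signal was read by luminescence after 10 min with luciferase detection reagent.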
# * hit, by the source's call; ? = inconclusive; . = not tested or not shown; [ ] = dose if it differs, or a comment. Sampled rows, rich in hits. Any-hit rate of the full collection: about 7.4%. Calls come from the whole dose curve; as a rule, active = well fitted curve in the direction sought with a large enough effect; inconclusive = small, poorly fitted or top-dose-only effect, or another doubt; inactive = no such curve, though single readings can be large; an effect the other way counts as inactive or inconclusive. Potency is the fitted concentration of half-maximal effect.
SMILES,FLuc modulator,ELG1 genotoxic,SMN2 splice enh,NPC1 prom act,Rab9 promoter act
N/C(=N\OC(=O)c1cc(Br)ccc1Cl)c1ccccn1,3.79µM*,?,11.2µM*,?,?
N#Cc1ccc(Nc2nn3c(=O)c4ccccc4nc3s2)cc1,-12.7%,.,.,.,.
COc1ccc(Cl)cc1NC(=O)Nc1ccc(C(=O)N2CCCC2)cc1,21.3µM*,-6.1%,.,19.9%,18.7%
NC(=O)CSc1nc2ccc(NC(=O)COc3ccccc3)cc2s1,-17.9%,.,.,.,.
COc1ccc(/C=C2\SC(=S)N(CCC(=O)NCCCN3CCOCC3)C2=O)cc1,16.9µM*,0.5%,.,1.5%,-8.3%
Cc1c(Cl)cccc1NC(=O)CSc1ncc(S(=O)(=O)c2ccc(C(C)C)cc2)c(=O)[nH]1,7.57µM*,.,-4.6%,.,.
O=C(O)c1ccccc1Nc1ccccc1C(=O)O,-0.5%,4.4%,-4.0%,6.3%,9.0%
O=C(CN1C(=O)c2ccccc2S1(=O)=O)N1CCCCC1,1.8%,16.4µM*,.,?,2.51µM*
O=C(Cn1c(=O)n(-c2ccccc2Cl)c(=O)c2sc3ccccc3c21)N1CCCC1,-4.5%,.,8.2%,.,.
N#CC1=C2SC=C(c3ccc(Br)cc3)N2CCCC1=O,5.36µM*,18.7%,15.8µM*,?,1.58µM*
O=C(Nc1cc2c3c(c1)CC(=O)N3CCC2)c1ccc(Br)cc1,15.1µM*,11.3%,.,-0.1%,0.0%
CCOc1ccc(C2C(C(=O)Nc3ccccc3)=C(C)Nc3nc(SCc4cccc(OC)c4)nn32)cc1 (stereo unspecified),4.5%,.,.,.,.
O=C(Nc1ccc2nc(-c3cccnc3)[nH]c2c1)c1ccccc1F,15.1µM*,8.2%,0.2%,1.3%,8.1%
COc1ccc(Cn2cc(C(=O)c3ccc(Cl)cc3)c(=O)c3cc4c(cc32)OCO4)cc1,-1.3%,.,-55.8%,.,.
CCCn1c(-c2ccc(F)cc2)nc2c(NC(C)CN(C)C)nc(C)nc21 (stereo unspecified),.,.,-3.9%,.,.
CC(C)n1cc(/C=N/Nc2ccc(Cl)c(C(=O)O)c2)c2ccccc21,13.5µM*,8.2µM*,.,1.78µM*,1.58µM*
CCOc1ccc(S(=O)(=O)N2CCC(C(=O)NCc3ccco3)CC2)cc1C,-1.0%,-0.3%,.,-2.0%,0.9%
CCCNC(=O)c1csc(Nc2cccc3ccccc23)n1,?,-6.2%,.,-0.7%,-3.0%
C(=N\N1CCN(Cc2ccccc2)CC1)/c1ccccc1,?,7.4%,.,7.2%,29.2%
COc1ccc(C(CNC(=O)c2oc3ccccc3c2C)N2CCCCC2)cc1 (stereo unspecified),6.2%,.,-11.8%,.,.
Cc1ccc(S(=O)(=O)c2c(O)c3ccc(C(=O)O)cc3[nH]c2=O)cc1,-2.9%,0.5%,.,-3.3%,-0.8%
C[C@]12c3[nH]c4ccccc4c3CCN1C(=O)C(CC(=O)NCCCn1ccnc1)C[C@@H]2C(=O)N1CCCCC1 (stereo partly specified),.,7.4%,.,.,.
N#Cc1c(N2CCCC(O)C2)nc(N)c2c(N)nc3c(c12)CC(=O)N3C12CC3CC(CC(C3)C1)C2 (stereo unspecified),5.36µM*,-8.2%,-85.0%,-2.9%,-10.9%
COCC(C)n1c(C)cc(C(=O)CSc2nnc(Nc3ccccc3F)s2)c1C (stereo unspecified),16.9µM*,-11.4%,-25.1%,-4.1%,7.3%
C[C@@H]1COC(=O)[C@H](CC(=O)OC(C)(C)C)C/C=C\C[C@@H](CC(=O)NCCO)C(=O)N1,.,2.1%,.,.,.
SMILES,FLuc modulator,ELG1 genotoxic,SMN2 splice enh,NPC1 prom act,Rab9 promoter act
O=C1c2ccccc2NC(c2ccccc2O)N1c1ccc(F)cc1 (stereo unspecified),-13.8%,?,.,3.98µM*,3.98µM*
O=C(Cn1nc(-c2cccc([N+](=O)[O-])c2)c2ccccc2c1=O)NCC1CCCO1 (stereo unspecified),0.5%,4.1%,6.6%,1.6%,-1.8%
CCOc1cc(/C=C2\SC(=S)N(Nc3ccccc3)C2=O)ccc1O,6.75µM*,?,-8.8%,?,4.9%
COc1cccc2sc(NC(=O)c3ccc4c(c3)OCCO4)nc12,0.953µM*,.,.,.,.
N#Cc1cnn(Cc2ccccc2)c1N,0.8%,-0.8%,-9.0%,-0.8%,2.5%
COc1ccc(OC)c2nc(-c3ccc4c(c3)OCO4)ccc12,1.9µM*,4.61µM*,.,1.41µM*,1.41µM*
CCOc1ccc(CCNC(=O)CS(=O)Cc2nc(-c3ccc(OC)cc3)oc2C)cc1OCC (stereo unspecified),-14.8%,0.2%,.,1.0%,-0.5%
O=S(=O)(Nc1ccc(Cl)cc1)c1ccc(N2CCOCC2)c(NC(=S)NC2CC2)c1,?,-3.3%,-5.2%,-8.6%,-2.0%
COc1ccc(Nc2ncnc3sc(-c4ccccc4)cc23)cc1,?,-2.8%,-19.1%,3.5%,2.7%
Cc1ccccc1C(=O)N/N=C/c1ccccn1,8.49µM*,25.9µM*,11.2µM*,3.16µM*,3.98µM*
O=c1c2ccccc2c(/C=N/c2nnc(Cc3ccccc3)s2)c(O)n1-c1ccc(Cl)cn1,1.9µM*,-1.2%,-0.3%,-4.2%,1.8%
O=C(Nc1cccnc1)c1cccc(-c2cc3ccccc3oc2=O)c1,?,11.8%,19.8%,17.6%,-4.3%[1.84 µM]
Cc1ccc(/C=N/Nc2nc3ccccc3s2)o1,0.849µM*,0.82µM*,2µM*,?,?
O=Cc1ccc(N2Cc3ccccc3C2)cc1,12µM*,?,.,-3.1%,10.6%
Cc1ccc(OCc2ccc(C(=O)Nc3ccc(S(N)(=O)=O)cc3)o2)cc1,-15.8%,15.1%,-2.0%,2.7%,18.1%
CC(C(=O)Nc1cc(Cl)cc(Cl)c1)N1CCCC1 (stereo unspecified),-0.5%,-1.3%,.,-3.5%,0.0%
Cc1ccc(/C=N/NC(=O)c2ccco2)cc1,3.79µM*,?,.,1.78µM*,1.41µM*
Cc1csc2nc(-c3cccc(NC(=O)c4ccc(S(N)(=O)=O)cc4)c3)cn12,9.53µM*,.,.,.,.
COc1ccc2nc(NC(=O)CN3C(=O)NC4(CCCCC4)C3=O)sc2c1,15.1µM*,-3.2%,.,1.5%,21.9%
COc1ccc(-c2nc3c(c4c2C[C@H](c2ccccc2)OC4)CN(S(=O)(=O)c2ccc(C#N)cc2)CC3)c(C)c1,.,.,5.5%[9.22 µM],.,.
CCCCCCCOc1ccc(-c2ccc(C#N)cn2)cc1,3.3%,-1.7%,-16.0%,-4.2%,-3.5%
Cc1cc2ccccn2c1C(=O)Nc1ccc(Cl)cc1,?,?,13.8%,12.6%,?
Cc1cc(C)nc(N/N=C/c2ccccc2OCc2cccc(Br)c2)n1,19µM*,0.8%,-10.3%,-0.8%,-4.6%
C=CCNc1nnc(Cl)c2ccccc12,-1.9%,-0.5%,-32.1%,-0.9%,-4.7%
Nc1nc2c(s1)COc1ccccc1-2,?,10.2%,.,13.4%,17.4%
CC(C)n1nnc(-c2ccc(OCc3ccccc3F)cc2)n1,6.01µM*,?,.,2.82µM*,1.58µM*
